TbREL1 primary: TbREL1 RNA ligase inhibitors, primary screen, biochemical, FRET fluorescence | RNA-editing ligase 1, mitochondrial (Trypanosoma brucei brucei), P86926 | TbREL1 RNA ligation | inhibition, % at 9.66 µM | actives 0.49% (n = 89,000);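 active = inhibition above the mean inhibition across all screened compounds plus 3 SD, cut at about 11% in these data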
Target sequence (P86926 whole entry, looked up): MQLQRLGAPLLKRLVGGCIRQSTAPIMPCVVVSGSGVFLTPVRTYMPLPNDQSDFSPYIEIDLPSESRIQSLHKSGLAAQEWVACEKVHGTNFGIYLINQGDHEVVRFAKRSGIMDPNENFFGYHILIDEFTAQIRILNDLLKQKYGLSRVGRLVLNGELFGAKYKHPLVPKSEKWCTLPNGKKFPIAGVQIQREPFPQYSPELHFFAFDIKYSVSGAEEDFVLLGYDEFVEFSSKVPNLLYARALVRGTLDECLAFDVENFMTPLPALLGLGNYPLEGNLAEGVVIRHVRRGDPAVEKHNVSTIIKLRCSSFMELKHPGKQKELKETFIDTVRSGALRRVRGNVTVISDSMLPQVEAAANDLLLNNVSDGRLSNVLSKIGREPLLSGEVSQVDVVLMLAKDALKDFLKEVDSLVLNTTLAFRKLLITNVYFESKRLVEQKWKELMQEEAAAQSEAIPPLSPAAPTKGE
TbREL1 conf: TbREL1 RNA ligase inhibitors, confirmation, biochemical, FRET fluorescence, triplicate; shares compounds with TbREL1 primary; TbREL1 RNA ligation; inhibition, % at 9.66 µM; actives 37% (n = 390); AID 1117282, 2014;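 active = mean inhibition across replicates above a set limit taken from the earlier primary screen, cut at about 11% in these data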
Hits are given with their value; i = inactive. This is one part of a sample in which hits are shown more often than they occur.

SMILES	TbREL1 primary	others
CC(=O)c1ccc2c(c1)OCCOCCOCCO2	i
Cc1onc(-c2ccccc2)c1C(=O)N(Cc1ccccn1)Cc1ccccn1	11	TbREL1 conf=i
N#Cc1cnc(SCC(=O)c2ccccc2)nc1N	i
CC(C)(C)N(NC(=O)NCCCl)C(=O)c1ccccc1Cl	i
C[C@@H](NC(=O)Cn1cnc2c(OCc3ccccc3)ncnc21)c1cccc2ccccc12	i
COc1ccc(Oc2c(Cl)cnn(-c3ccc(C(C)C)c(C)c3)c2=O)cc1	i
Oc1ccc2ccccc2c1C=NN1CCN(Cc2ccc(Cl)cc2)CC1	i
COC(=O)C1=C(C)N(Cc2ccccc2)C(=NCC(C)C)N[C@H]1c1cccc(F)c1	i
Clc1ccc2nc(CNc3nc(N4CCOCC4)nc4c3ncn4-c3ccsc3)[nH]c2c1	i
CCC[C@H]1[C@@H](NC(=O)C2CCC2)CC[C@@]23CCCN2C(=O)CCC[C@@H]13	i
COc1cccc(/C=N\N2CCN(c3ccc(C)cc3)CC2)c1O	i
Cc1nnc(SCC(=O)NC2CCCc3c2cnn3-c2ccc(F)cc2F)o1 (stereo not given)	i
COC(=O)C1=C(C)N(CCCC(=O)O)C(=O)NC1c1ccc2c(c1)OCO2 (stereo not given)	i
COc1cc(NC(=O)c2csc(N)n2)cc(C(=O)Nc2cccc(C(F)(F)F)c2)c1	i
CCOc1cccc2sc(N(CCCN(C)C)C(=O)c3ccc(S(=O)(=O)N4CCCCCC4)cc3)nc12	15	TbREL1 conf=i
Cc1cc(NC(=O)c2ccc(NS(=O)(=O)c3ccc(F)cc3)cc2)no1	i
O=C(N/N=C/c1cccc(OC(=O)c2cccc(Br)c2)c1)c1cccnc1	i
COc1cccc(=O)c2c(C)n(-c3ccc(C(=O)O)cc3)c(C)c12	23	TbREL1 conf=12
CO[C@H]([C@H](C)/C=C/N(C)C=O)[C@@H](C)C(O)CC[C@H](C)[C@H](O)[C@H](C)[C@H]1OC(=O)/C=C/C(C)=C/C[C@H](O)C[C@@H]2C=CC[C@@H](C[C@H](OC)[C@@]3(CO3)[C@@H](OC)C[C@@H](OC)[C@@H]1C)O2 (stereo not given in full)	i
O=C(CSc1nnc(-c2ccco2)c(-c2ccco2)n1)c1ccccc1	12	TbREL1 conf=13
O=C(N/N=C/c1ccc(OC(=O)c2cccc(Br)c2)cc1)c1cccnc1	i
C#CCOCCOCCOCCNc1nc(N2CCN(C(=O)[C@H](CCCCN)n3cc([C@@H](N)[C@H](C)CC)nn3)CC2)nc(N2CCN(C(=O)[C@H](CCC(=O)O)n3cc([C@@H](N)CCCCN)nn3)CC2)n1	i
O=C(CSc1nc2ccccc2nc1N1CCCCC1)NCc1ccc(Cl)cc1Cl	i
CCN(Cc1ccccc1)S(=O)(=O)c1ccc(C(=O)N(CCCN(C)C)c2nc3c(F)cccc3s2)cc1	28	TbREL1 conf=i
COc1cc(NC(=O)c2cc(C)on2)cc(C(=O)Nc2cccc(C(F)(F)F)c2)c1	i
SMILES	TbREL1 primary	others
CCn1c(=Nc2ccc(N3CCOCC3)cc2)ccc2ccccc21	i
CCN(C(=O)COC(=O)c1cc(OC)c(OC)cc1[N+](=O)[O-])C1CCS(=O)(=O)C1 (stereo not given)	i
COc1ccc(C(=O)NCCNC(=O)c2cnccn2)cc1	i
O=C(CSc1nnc(-c2ccccc2)n1-c1ccc(Cl)cc1)NN=Cc1c[nH]c2ccccc12	i
CCOc1ccccc1CNCc1ccc(C(=O)O)cc1	i
COC(=O)c1cccc(-c2ccc(/C=N/N3C(=O)C4C5C=CC(C6CC56)C4C3=O)o2)c1 (stereo not given)	i
CCCCOCCCNC(=O)C[C@H]1C[C@@]2(C(=O)OC)C(=C[C@H](C(C)(C)C)O[C@@H]2C)N(Cc2ccc(Cl)cc2Cl)C1=O	i
COC(=O)C1=C(C)N(Cc2ccc(F)cc2)C(=S)NC1c1ccc(Cl)cc1 (stereo not given)	i
Brc1ccc(CSc2nnc(SCc3ccccc3)s2)cc1	i
COC(=O)[C@@H](N[C@H](/C=C/c1ccccc1)[C@@H](O)Cc1ccccc1)c1ccccc1	i
CCN(C(=O)COC(=O)c1cc([N+](=O)[O-])ccc1N1CCCCC1)C1CCS(=O)(=O)C1 (stereo not given)	11	TbREL1 conf=i
O=C(Nc1ccc(Oc2ccccc2)cc1)C1CCN(c2nnc(-n3cccc3)s2)CC1	i
O=C(CN(Cc1ccc(F)cc1)C(=O)CNS(=O)(=O)c1ccc(F)cc1)NCc1ccco1	i
C=CCCC(=O)N[C@H]1CC[C@@]23CCCN2C(=O)CCC[C@H]3[C@H]1CCC	i
Cn1c(SCC(=O)c2ccc(-c3ccccc3)cc2)nnc1-c1ccco1	i
Cc1ccc(CN2CCCCC(NC(=O)c3ccccc3)C2=O)cc1 (stereo not given)	i
O=C(NN1C(=O)CSC1=S)C(=O)NN1C(=O)CSC1=S	38	TbREL1 conf=19
COc1ccccc1CN(C)C(=O)C1CCCN(c2nc3ccccc3o2)C1 (stereo not given)	i

Screening results from PubChem.
